Source: PubChem (National Center for Advancing Translational Sciences (NCATS))
HP1b chromo inh – HTS for Inhibitors of HP1-beta Chromodomain Interactions with Methylated Histone Tails. Chromobox protein homolog 1 (Homo sapiens), P83916. Potency, µM (highest dose often 114 µM), inactives show at the top dose activity change, negative = inhibition, usual class: inhibitors. AID 540317, 2011. 0.56% of 390,000 active. AlphaScreen HP1-beta / biotin-H3K9me3 peptide binding; further: nearly all actives have a fitted effect of over 70% in size
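AlphaScreen: HP1-beta (50 nM) preformed 30 min with biotin-H3(1-18)K9me3 peptide (50 nM) in PBS pH 7.4, 0.01% Tween-20. Compound added for 30 min at RT, then streptavidin donor/nickel chelate acceptor beads (10 ug/mL) for 30 min.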
12-LOX inh – Primary qHTS assay for inhibitors of human arachidonate 12S-lipoxygenase (ALOX12): Round 2. 1.1% of 580,000 active. Polyunsaturated fatty acid lipoxygenase ALOX12 (Homo sapiens), P18054. Potency, µM (titrated, usually from 108 µM), inactives show top-dose activity change, negative = inhibition, hits mostly inhibitors. purified 12hLO, xylenol orange hydroperoxide absorbance; further: on the % scale 0 is the no-effect control and ±100 the full control effect
Target sequence (P18054 whole entry, looked up): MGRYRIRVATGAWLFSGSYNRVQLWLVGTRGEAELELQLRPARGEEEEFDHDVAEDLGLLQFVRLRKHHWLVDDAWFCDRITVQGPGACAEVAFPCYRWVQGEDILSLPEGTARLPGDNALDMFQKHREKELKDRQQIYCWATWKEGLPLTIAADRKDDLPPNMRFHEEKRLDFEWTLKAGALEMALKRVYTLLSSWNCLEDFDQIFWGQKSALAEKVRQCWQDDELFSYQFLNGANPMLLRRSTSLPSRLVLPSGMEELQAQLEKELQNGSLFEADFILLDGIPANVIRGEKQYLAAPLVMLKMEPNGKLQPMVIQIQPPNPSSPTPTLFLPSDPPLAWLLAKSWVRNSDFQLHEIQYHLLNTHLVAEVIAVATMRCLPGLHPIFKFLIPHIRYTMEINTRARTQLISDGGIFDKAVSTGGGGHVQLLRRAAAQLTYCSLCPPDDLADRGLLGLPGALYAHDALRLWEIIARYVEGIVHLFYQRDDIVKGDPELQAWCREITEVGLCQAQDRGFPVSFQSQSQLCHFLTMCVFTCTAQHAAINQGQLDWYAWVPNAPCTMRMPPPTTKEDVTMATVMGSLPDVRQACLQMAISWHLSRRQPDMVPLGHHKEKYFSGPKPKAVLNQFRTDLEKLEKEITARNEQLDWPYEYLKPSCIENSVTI
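Purified human 12hLO at 150 nM in 25 mM Hepes, 0.01% Triton X-100, pH 7.0, preincubated 15 min at room temperature with compound. Reaction started with 40 uM arachidonic acid, 30 min at room temperature. Hydroperoxide measured by Fe-xylenol orange, 573/405 nm absorbance ratio.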
G9a inh – qHTS Assay for Inhibitors of Histone Lysine Methyltransferase G9a | Histone-lysine N-methyltransferase EHMT2 (Homo sapiens), Q96KQ7 | G9a H3K9 monomethylation, AlphaScreen, 2 h | Potency, µM (series often up to 102 µM), for inactives: at the highest dose activity, negative = inhibition, most hits filed as inhibitors | 8.8% of 350,000 active | AID 504332, 2011; further: on the % scale 0 is the no-effect control and ±100 the full control effect; nearly all actives have a fitted effect of over 75% in size
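AlphaScreen detection with an anti-monomethyl H3K9 antibody quantified product after a 2 h room-temperature reaction containing 500 nM biotinylated H3K9 peptide, 20 µM SAM and 20 nM enzyme, which had been preincubated 15 min with compound.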
PLK1 PBD inh – qHTS for Inhibitors of PLK1-PDB (polo-like kinase 1 - polo-box domain): Primary Screen. Serine/threonine-protein kinase PLK1 (Homo sapiens), P53350. Plk1 PBD binding of FITC phosphopeptide, fluorescence polarization. Potency, µM, without a hit: max response, negative = inhibition, usual class: inhibitors. 2.8% of 360,000 active. AID 720504, 2013; further: series mostly up to about 57 µM; on the % scale 0 is the no-effect control and ±100 the full control effect; nearly all actives have a fitted effect of over 65% in size
JMJD2A Tudor – qHTS Assay for Inhibitors of JMJD2A-Tudor Domain | Lysine-specific demethylase 4A (Homo sapiens), O75164 | AlphaScreen JMJD2A-Tudor / H3K4me3 peptide binding | Potency, µM (top dose mostly 114 µM), for inactives: at the top dose activity change, negative = inhibition, most hits filed as inhibitors | 4.4% of 390,000 active; further: on the % scale 0 is the no-effect control and ±100 the full control effect; nearly all actives have a fitted effect of over 50% in size
BAZ2B inh – qHTS Assay for Inhibitors of BAZ2B. AID 504333, 2011. Potency, µM (series often up to 114 µM), inactives show at the top dose activity change, negative = inhibition, hits mostly inhibitors. 4.4% of 360,000 active. AlphaScreen BAZ2B-H3K14Ac peptide displacement. Bromodomain adjacent to zinc finger domain protein 2B (Homo sapiens), Q9UIF8; further: on the % scale 0 is the no-effect control and ±100 the full control effect; nearly all actives have a fitted effect of over 60% in size
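BAZ2B (50 nM) with biotin-H3(5-23)K14Ac peptide (50 nM) in PBS pH 7.4, 0.01% Tween-20, preformed 30 min, then compound 30 min at room temperature; top concentration 110uM. AlphaScreen streptavidin donor/nickel chelate acceptor beads (10 ug/mL final), 20 min dark, signal read.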
* marks the source's active call; other numbers are inactive results; i = inactive; ? = inconclusive; · = not tested or not shown; [ ] = remark or other dose. Only some compounds are listed: those with a hit (about 9% of all), similar ones and a draw of the others. The call rests on the fitted dose curve; in most records, active means well fitted curve in the direction sought with a large enough effect; inconclusive means small, poorly fitted or top-dose-only effect, or another doubt; inactive means no such curve, though single readings can be large; an effect the other way counts as inactive or inconclusive. Potency means the concentration at half of the fitted maximal effect.

SMILES	HP1b chromo inh	12-LOX inh	G9a inh	PLK1 PBD inh	JMJD2A Tudor	BAZ2B inh
CC(=O)Nc1nc(C)cs1	29%	4%	7%	7%	-10%	-14%
COC(=O)c1c[nH]n2c(=O)cc(CCl)nc12	24%	19%	19%[59 µM]	-2%	79µM*	?
CN(C)CCCNC(=O)C[C@H]1C[C@H](C(=O)N2CCOCC2)[C@@]2(CCC3CCCC3)c3[nH]c4cc(-c5ccco5)ccc4c3CCN2C1=O	-4%	?	·	-7%	?	·
CCCCC(C)n1[nH]c(=O)c2c(C)cc(C)nc21 (configuration not stated)	28%	-22%	-42%	-6%	-9%	-8%
CCCc1nc(SCC(=O)NNC(=O)C2CCCCC2)c2ccccc2n1	14%	11%	4%	0%	-12%	-24%
COc1ccc(S(=O)(=O)N2CCOCC2)cc1NC(=O)Cc1cccs1	18%	1%	-4%[2.33 µM]	-11%	-12%	5%
C=CCn1c(SCC(=O)N2CC(=O)Nc3ccccc32)nc2scc(-c3ccccc3)c2c1=O	-14%	0%	-40%	12µM*	-12%[11.4 µM]	-29%
C#CCOCCOCCOCCNc1nc(N2CCN(C(=O)[C@H]([C@@H](C)CC)n3cc([C@@H](N)CO)nn3)CC2)nc(N2CCN(C(=O)[C@H]([C@@H](C)CC)n3cc([C@@H](N)CC(C)C)nn3)CC2)n1	29%	·	-29%[12.7 µM]	-12%	50µM*	50µM*
N#Cc1ccc(C(=O)NCC2CCCCC2)cc1	21%	-4%	50µM*	1%	12%	1%
O=C(O)Cc1ccc(-n2cccc2)cc1	25µM*	-13%	20µM*	?	40µM*	8.9µM*
Cc1cccc(Nc2nc(N)nc(CN3CCOCC(O)C3)n2)c1 (configuration not stated)	·	48%	·	·	·	·
CN1CCN(C2=C(Cl)C(=O)N(c3ccc(Cl)c(Cl)c3)C2=O)CC1	42%	·	32µM*	27µM*	22µM*	?
Cc1ccc(S(=O)(=O)Nc2ccccc2NS(=O)(=O)c2ccc(C)cc2)cc1	·	7.9µM*	·	-15%	·	·
COc1ccccc1NCC(=O)NN=C1CCS(=O)(=O)c2ccc(F)cc21	16%	435%	·	-3%	-24%	·
CCCn1c(C(C)NC(=O)c2ccccc2)n[nH]c1=S (configuration not stated)	8%	177%	·	-5%	8.9µM*	4%
O=C(CCc1n[nH]c(=O)[nH]c1=O)N1CCCCC1	63%	6%	-46%	-18%	-17%	9%
CCCN1C(=O)C(O)(c2c(C)[nH]c3ccccc23)c2ccccc21 (configuration not stated)	34%	7%	-15%[59 µM]	-5%	-5%	?
C/C(Cc1ccccc1)=N\NC(=O)CNC(=O)COc1ccccc1	19%	420%	8%	-5%	-12%	-2%
COc1ccc(CCNC(=O)c2noc(-c3ccccc3F)n2)cc1OC	·	20%	·	·	·	·
COc1ccccc1N1C(=O)N(C(C)=O)C2C1Nc1ccccc1N2C (configuration not stated)	-20%	-28%	7.1µM*	-9%	?	·
CCC(CO)Oc1cc(NCc2ccccc2C)c2ncn(C(C)C)c2c1 (configuration not stated)	1%	?	·	-8%	?	·
CCOC(=O)c1c(NC(N)=O)nc2n1CCC2	30%	4%	23%[59 µM]	-17%	-2%	?
Cc1ccc2c(C)c(C(=O)N3CCN(Cc4ccccn4)CC3)oc2c1C	12%	i	3%	-4%	?	-35%
O=C(CCN1C(=O)/C(=C/c2ccc3c(c2)OCO3)SC1=S)Nc1ccccc1	21%	23%	1%[59 µM]	-12%	0%	-4%
CC(=O)NC(=S)Nc1ccc(S(=O)(=O)N2CCOCC2)cc1	-3%	-38%	-35%	?	2%[11.4 µM]	0%
SMILES	HP1b chromo inh	12-LOX inh	G9a inh	PLK1 PBD inh	JMJD2A Tudor	BAZ2B inh
COc1ccc(OCc2cc(C(=O)N3CCN(C4CCCC4)CC3)no2)c(Cl)c1	-6%	320%	-15%	0%	-25%	-12%
Cc1cccc(NC(=O)CNC(=O)c2cc(C3CC3)nn2-c2ccccc2)c1C	20%	1%	50µM*	0%	-19%	-11%
CCOC(=O)c1sc(NC(=O)c2ccccc2C(=O)O)c(C(=O)OCC)c1C	20%	-12%	-30%	?	-7%[11.4 µM]	-15%
O=C(COc1ccc(S(=O)(=O)N2CCOCC2)cc1)NC1CCCC1	8%	14%	24%[59 µM]	-1%	-25%	-5%
CCCCCCSc1nnc(-c2cnn(-c3ccccc3)c2-n2cccc2)n1C	9%	?	40µM*	-6%	-17%	-29%
CC(C)(C)Cc1nnc(NC(=O)CSc2ccccc2)s1	?	18µM*	4.5µM*	5.3µM*	56µM*	?
CCOc1cc(C(=O)NC2CCN(c3cc(-c4ccc(F)cc4)[nH]n3)C2)cc(OCC)c1OCC (configuration not stated)	·	63%	·	·	·	·
CC(C)c1[nH]nc2c1C(c1ccc(OC(=O)c3ccco3)cc1)C(C#N)=C(N)O2 (configuration not stated)	12%	4%	50µM*	-14%	-31%	-29%
C#CCOCCOCCOCCNc1nc(N2CCN(C(=O)C([C@@H](C)CC)n3cc(C(N)Cc4ccc(O)cc4)nn3)CC2)nc(N2CCN(C(=O)[C@H](CCC(=O)O)n3cc(C(N)CO)nn3)CC2)n1 (some centres not stated)	22%	·	?	-1%	56µM*	50µM*
Cc1ccc(S(=O)(=O)N2CCN(C(C)CC(=O)O)CC2)cc1 (configuration not stated)	?	?	28µM*	4%	5.6µM*	50µM*
CCCCNC(=O)C1c2cc(OC)c(OC)cc2C(=O)N(C)C1c1cccs1 (configuration not stated)	39%	8%	-8%[59 µM]	-4%	-3%	2%
CCCc1[nH][nH]c(=O)c1C(c1ccc(Br)cc1)C(C#N)C#N (configuration not stated)	12%	?	?	6µM*	-33%	-32%
COc1cc2c(cc1OC)-c1cc(NC3CCCC3)nc(=O)n1CC2	26%	-3%	-18%	1%	-32%	21%
CCc1ccc(CNC(=O)C2CCN(S(=O)(=O)N3CC(C)CC(C)C3)CC2)cc1 (configuration not stated)	26%	4%	2%	-4%	-10%	50µM*
Cn1c(=O)oc2cc(S(=O)(=O)Nc3cccc(F)c3)ccc21	54%	457%	-12%[59 µM]	-4%	-4%	-2%
Cc1ccc(NC(=O)CN(C)C(=O)c2ccc3[nH]c4c(c3c2)CC(C)CC4)cc1 (configuration not stated)	?	80%	?	0%	45µM*	?
CCC/C=C/c1ccc(CN2C(C(C)C)C(=O)N(Cc3cn(Cc4ccco4)nn3)CCS2(=O)=O)cc1 (configuration not stated)	·	45µM*	·	6%	·	·
CSc1ccccc1C(=O)Nc1ccc(C)cc1C	8%	-7%	?	-2%	-3%	-15%
Clc1nc(Cl)nc(NCCC2=CCCCC2)n1	22%	?	?	-18%	89µM*	56µM*
O=C(c1cc2cc(Br)ccc2o1)N1CCCC1	-13%	1%	24%	27µM*	-31%	-17%
O=C(O)C1CCCCC1C(=O)Nc1ccc(S(=O)(=O)N2CCOCC2)cc1 (configuration not stated)	-16%[57 µM]	39%	·	-12%	56µM*	·
